{"source": "PubChem BioAssay AID1259418", "about": "(Broad Institute, 2018)", "note": "In all, about 3,400 compounds went through this assay and about 840 (25%) were called active. Inconclusive results (about 11%) are left out.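 The calls were made as follows: active = fitted half-maximal concentration of signal decrease at or below twice the sample's top tested concentration; inconclusive = flat curve between -70 and -30 percent, or poor fit; inactive = flat within 30 percent, signal rise, or potency above limit.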 Only a sample is shown. Measured potencies and affinities stand elsewhere.", "data": [{"assay": "T. gondii growth inhibition with IFN-gamma, dose response, cell-based, ME49Luc, HeLa, luciferase, 72 h (AID 1259418)", "conditions": "T. gondii ME49Luc in IFN-y HeLa, active compounds read low, -100% = high-dose IFN-γ control wells; at 19.5 µM unless noted", "values": [{"smiles": "CCCc1ccc(S(=O)(=O)N2CCc3nc(-c4ccc(OC)cc4)sc3C2)cc1", "max activity": "13.1% [at 0.16 µM] (inactive)"}, {"smiles": "O=C(Cc1ccccc1Cl)Nc1ccc(-c2nc(-c3ccccc3)co2)cc1", "max activity": "20.3% [at 2.6 µM] (inactive)"}, {"smiles": "COc1ccccc1-c1nc(C)c(-c2ccc(SCc3ccc(F)cc3)nn2)s1", "max activity": "7.01% [at 0.35 µM] (inactive)"}, {"smiles": "Cc1cnc(N2CCC3(CCC(CC(=O)N4CC=CC4)CC3)CC2)nc1", "max activity": "19.8% [at 10 µM] (inactive)"}, {"smiles": "Cc1cnc(N2CCC3(CCN(CC4CC4)C3=O)CC2)nc1", "max activity": "44% (inactive)"}, {"smiles": "CCOc1ccc(CCNc2nc(-c3ccc(Cl)cc3)nc3ccccc23)cc1OCC", "max activity": "-12.8% [at 0.35 µM] (inactive)"}, {"smiles": "NCCCCCCNS(=O)(=O)c1ccc2c(Cl)cccc2c1", "max activity": "23.8% (inactive)"}, {"smiles": "O=C(Nc1ccc(F)cc1)Nc1ccc(-c2nc(-c3ccccc3)co2)cc1", "max activity": "-15.1% [at 1.35 µM] (inactive)"}, {"smiles": "COc1ccc(CNC(=O)Nc2ccc(-c3nc(-c4cc(C)ccc4C)co3)cc2)cc1", "max activity": "11.5% (inactive)"}, {"smiles": "COc1ccc(Cl)cc1S(=O)(=O)Nc1ccc(-c2nc(-c3ccc(C)cc3C)co2)cc1", "max activity": "11.6% [at 0.16 µM] (inactive)"}, {"smiles": "CCCCNC(=O)CCC1N=C2c3ccccc3N=C(SCC(=O)OCC)N2C1=O", "note": "(stereo unspecified)", "max activity": "-17.8% [at 2.6 µM] (inactive)"}, {"smiles": "CCCCNC(=O)CCC1N=C2c3ccccc3N=C(SCc3ccccc3F)N2C1=O", "note": "(stereo unspecified)", "max activity": "-6.88% [at 2.6 µM] (inactive)"}, {"smiles": "COc1ccccc1CNC(=O)CCC1N=C2c3ccccc3N=C(SCc3ccc(Cl)cc3)N2C1=O", "note": "(stereo unspecified)", "max activity": "16% [at 2.6 µM] (inactive)"}, {"smiles": "CCCCNC(=O)CCC1N=C2c3ccccc3N=C(SCc3cc(=O)n4ccccc4n3)N2C1=O", "note": "(stereo unspecified)", "max activity": "21.9% [at 0.68 µM] (inactive)"}, {"smiles": "CCCCNC(=O)CC1N=C2c3ccccc3N=C(SCc3ccccc3Cl)N2C1=O", "note": "(stereo unspecified)", "max activity": "-10.2% (inactive)"}, {"smiles": "CCCCNC(=O)CCC1N=C2c3ccccc3N=C(SCC#N)N2C1=O", "note": "(stereo unspecified)", "max activity": "51.3% (inactive)"}, {"smiles": "CCc1ccc(-c2noc(-c3nnn(Cc4nc(-c5ccc(C)cc5)oc4C)c3C)n2)cc1", "max activity": "8.04% [at 0.68 µM] (inactive)"}, {"smiles": "COc1ccc(OC)c(S(=O)(=O)Nc2ccc(-c3nc(-c4ccc(C)c(C)c4)co3)cc2)c1", "max activity": "20.8% [at 1.35 µM] (inactive)"}, {"smiles": "Cc1ccc(-c2nc(Cn3nnc(-c4nc(-c5ccc(C)c(C)c5)no4)c3C)c(C)o2)cc1", "max activity": "-11% [at 2.6 µM] (inactive)"}, {"smiles": "Cc1ccc(NC(=O)N2CCN(Cc3nc(-c4ccccc4C)oc3C)CC2)cc1Cl", "max activity": "14% [at 1.35 µM] (inactive)"}, {"smiles": "O=C(NCCc1csc(-c2ccccc2)n1)[C@H]1CCCN1C(=O)c1ccc(F)c(F)c1", "max activity": "13.1% [at 0.16 µM] (inactive)"}]}]}
